Source: PubChem BioAssay (NCI)
Compounds without any hit were thinned out: in the full panel of roughly 83,000, 20% have a hit.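 96-well plates, one dose, 48 hours. Percent growth reported; active if below 10.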 Unmarked numbers belong to inactive results. Active and inactive are the calls of the source.

Assays:
Experiment in all cases: NCI-60 one-dose screen, 48 h (100 = growth as untreated, 0 = no growth, -100 = all killed)
[1] = test system: NCI-H322M lung; details: 10 µM unless noted
[2] = test system: NCI-H460 lung; details: 10 µM unless noted
[3] = test system: HOP-92 NSCLC; details: 10 µM unless noted
[4] = test system: NCI-H522 lung; details: 10 µM
[5] = test system: A549/ATCC NSCLC; details: 10 µM unless noted
[6] = test system: 786-0 renal; details: 10 µM unless noted
[7] = test system: COLO 205 colon; details: 10 µM unless noted
[8] = test system: DU-145 prostate; details: 10 µM unless noted
[9] = test system: MALME-3M melanoma; details: 10 µM unless noted
[10] = test system: MDA-MB-231 breast; details: 10 µM unless noted
[11] = test system: RXF 393 renal; details: 10 µM unless noted
[12] = test system: SF-268 CNS; details: 10 µM unless noted
[13] = test system: SF-295 CNS; details: 10 µM unless noted
[14] = test system: SF-539 CNS; details: 10 µM unless noted
[15] = test system: UACC-257 melanoma; details: 10 µM unless noted
[16] = test system: M14 melanoma; details: 10 µM unless noted
[17] = test system: HOP-62 NSCLC; details: 10 µM unless noted
[18] = test system: K-562 leukemia; details: 10 µM unless noted

SMILES | growth [1] | growth [2] | growth [3] | growth [4] | growth [5] | growth [6] | growth [7] | growth [8] | growth [9] | growth [10] | growth [11] | growth [12] | growth [13] | growth [14] | growth [15] | growth [16] | growth [17] | growth [18]
Cc1ccc(N(CSc2ccc(Cl)cc2)CSc2ccc(Cl)cc2)cc1 | 64.1% | 14.3% | 56.8% | 39.3% | 28.5% | 51.5% | 118% | 44.8% | 69.1% | 18.4% | 91.4% | 25% | 11.3% | 16.1% | 88.9% | 57.8% |  | 
O=C(Nc1ccc(F)cc1)c1ccc(C(=O)Nc2ccc(F)cc2)cc1 |  | 105% | 105% | 111% | 98.9% | 98.8% | 114% | 112% | 101% | 102% | 105% | 107% | 91.1% | 89.9% | 101% | 105% | 98.2% | 98.7%
NC(=O)c1cc(Cl)ccc1NC(=O)COc1ccccc1 | 46.7% | 29.6% |  | 44.2% | 52.8% | 60.1% | 25.4% | 60.4% |  | 77.4% | 55% | 66.2% |  | 18.2% | 84.4% | 28.2% | 46.7% | 18.1%
COc1cccc(-c2ccc3c(c2)C2CCN(Cc4ccccc4)C3C2)c1 (configuration not stated) |  | 93.5% | 41% | 55.1% | 71.2% | 77.4% | 79.3% | 95.6% | 62.8% | 88.8% | 98% | 86.9% | 81.2% | 85.1% | 78.7% | 72.2% | 72.2% | 22.7%
CC1(C)N=C(N)N=C(N)N1c1cccc(OCCOc2cccc([N+](=O)[O-])c2)c1 |  | 19% | 86.4% | 7.73% (active) |  | 81.7% | 35% | 45.1% | 48.2% | 65% | 73.2% | 22.9% | 68.1% | 26.1% | 48.3% | 64.1% | 93% | 17.9%
CCCCC/C=C\C/C=C/CCCCCCCCNC(=O)Nc1ccc([N+](=O)[O-])cc1 | 120% | 84.4% | -1.17% (active) | 41.5% | 97% | 102% | 95% | 47.3% | 82.9% | 77.8% | 113% | 42.5% | 56.4% | 107% | 98.9% | 77.9% |  | 
COc1ccc(-c2c3c(N)c4c(nc3nc3c2c(C)nn3-c2ccccc2)CCCCC4)cc1 |  | 82.8% | 32.2% | 50.2% | 81.3% | 79.2% | 74.3% | 91.6% | 101% | 105% | 106% | 94.5% | 85% | 93.9% | 93.9% | 88.9% | 84.6% | 24.5%
CCCCNNC(=O)c1ccc(Br)cc1 | 59.3% | 50.1% |  |  | 57.6% | 79% | 46.1% | 50.9% |  | 76.1% | 69.5% | 56.4% | 38.4% | 61.4% | 16.3% | 42% | 55.5% | 29.9%
COc1cc(NC(=O)COc2ccccc2)c(C(N)=O)cc1OC | 40.1% | 7.91% (active) |  | -9.94% (active) | 20.5% | 44.4% | 8.28% (active) | 23.6% |  | 51.2% | 6.01% (active) | 53.4% | 7.73% (active) | -23.9% (active) | 51.3% | 16.8% | 30.5% | 7.84% (active)
C=CCCCCCCCCC(=O)[O-].C=CCCCCCCCCC(=O)[O-].[Zn+2] |  |  |  |  |  |  |  |  |  | 106% |  |  |  |  |  |  |  | 
Cc1ccc(C(=O)Nc2ccccc2N)cc1 | 71.6% | 66% |  | 70% | 90.8% | 75.4% | 94.6% | 73.5% |  | 69.7% | 84.6% | 69.6% | 62.5% | 68.1% | 68% | 77.5% | 92.2% | 62.5%
O=C(c1ccccc1)C(Br)C(Br)c1cccc([N+](=O)[O-])c1 (configuration not stated) | 101% | 90.2% | 65.1% | -68.8% (active) | 92.7% | 90.1% | -95% (active) | 76% | -43.1% (active) | 59.9% | -78.8% (active) | 72.1% | 88.5% | 38.1% | 19.8% | 34.3% |  | 
CC1=C(C/C=C(\C)CCC[C@H](C)CCC[C@H](C)CCCC(C)C)C(=O)c2ccccc2C1=O | 103% | 114% | 111% | 107% | 103% | 103% | 110% | 120% | 102% | 106% | 119% | 108% | 101% | 96.4% | 98.2% | 104% | 115% | 
O=C1CC2c3cc(-c4cc5ccccc5o4)ccc3CCN2C(=O)N1c1ccccc1 (configuration not stated) |  | 87.6% | 47.2% | 69.9% | 80% | 92.8% | 96.2% | 96.5% | 71.6% | 93.3% | 114% | 92.4% | 90% | 106% | 87.8% | 90.7% | 82.9% | 58.4%
CON=C1C[C@]2(C[C@@H]3C[C@@H](C/C=C(\C)C[C@@H](C)/C=C/C=C4\CO[C@@H]5[C@H](O)C(C)=C[C@@H](C(=O)O3)[C@]45O)O2)O[C@H](/C(C)=C/C(C)C)[C@H]1C | 72.1% | 39.3% | 24.8% | 50.5% | 48.7% | 65.5% | 59.1% | 39.6% | 65.9% | 54% | 47.2% | 58.3% | 33% | 85.1% | 81.3% | 57.4% | 76.5% | 
CN1CCN(CCCn2c3c(sc4ncccc43)c(=O)n3nnc(-c4ccccc4)c23)CC1 |  | -70.7% (active) | 59.6% | -73.5% (active) | -74.7% (active) | 95.4% | 63.6% | -18.2% (active) |  | -83.5% (active) | 75.3% | 91% | 98.6% | -96% (active) | 99.2% | 78.4% | -75.8% (active) | 1.27% (active)
Cc1nc2cc(Nc3nc(Nc4ccc(F)cc4)nc(-c4cccs4)n3)ccc2n1Cc1ccccc1 |  | 39.6% | 22% | 53.5% | 43.1% | 37.5% | 56.8% | 75.2% | 77.6% | 69.1% | 25.9% | 63.7% | 51.9% | 59.9% | 57.5% | 53.1% | 92.3% | 43.1%
